Among the data in ChEMBL document CHEMBL1157539, “Thousands of chemical starting points for antimalarial lead identification” (Nature, 2010) are IFI values, retold here.

The full ranking holds about 13,000 compounds; the median of “IFI” is about 4, and the highest 2% start at about 17. What follows is part of a selection rich in the highest values, with near analogues and random picks from the rest.

This test is described as follows: GSK_TCMDC: Inhibition Frequency Index (IFI). The number of non-kinase HTS assays where a compound showed > 50 % inhibition, expressed as a percentage of the number of such assays in which the compound was tested. In kind it is functional.
On to `Cc1cnc(C(=O)Nc2ccc3c(c2)CCCN(Cc2c[nH]c4cnccc24)C3)cn1`, for which the IFI turned out to be 0%.
For `CCc1c(C(=O)NC2CCC(N3CCC(c4ccccc4OC)CC3)CC2)[nH]c2ccc(OC)cc12` (stereo not drawn) the value was 6.45%; for `COc1ccccc1C1CCN(C2CCC(NC(=O)c3cc4ccccc4[nH]3)CC2)CC1` (stereo not drawn), 16.4%; for `Cc1ccc(NC(=O)Nc2ccc(Cl)c(C(F)(F)F)c2)cc1-c1ccc(C(=O)NCCN2CCOCC2)cc1`, 13.2%.
The value for `O=c1[nH]ccc2nc(N[C@@H]3CCNC3)nc(Nc3cccc(S(=O)(=O)N4CCOCC4)c3)c12` was 18.2%; that for `Cc1cccn2c(=O)c3cc(C(=O)NCCc4ccccc4)c(=N)n(CCCOC(C)C)c3nc12` was 4.3%; that for `CCCCOc1cc2c(cc1OCC)C(C=Cc1ccc(Cl)cc1Cl)=NCC2` was 6.67%.
`CC(C)COc1ccc(Cl)cc1Cc1ccc(-c2nc3cc(N4CCN(C)CC4)ccc3[nH]2)o1`: the IFI worked out at 17.2%.
For `CCc1ccc(CN2CCC(CNC(=O)c3cc(-c4cccc(Cl)c4)cs3)C2)cc1` (stereo not drawn) the value was 8.16%.
For `CN1CCN(c2nc(NCCc3ccc(O)cc3)nc(NCc3ccccc3-c3ccc(C(F)(F)F)cc3)n2)CC1` the value was 11.8%; for `COc1cccc(NC(=O)Nc2ccc(C)c(-c3ccc(C(=O)Nc4ccncc4)cc3)c2)c1`, 26.8%.
For `Nc1nc(Nc2cccc(O)c2)nc2ccccc12` the value was 5.04%; for `CC(C)COc1ccc(Cl)cc1Cc1ccc(-c2nc3ccc(Br)cc3[nH]2)o1`, 19.8%; for `COc1ccc2[nH]ccc(=NN=Cc3ccc(F)cc3)c2c1`, 2.22%.
With `COC(=O)C(c1ccc(NC(=O)[C@H](CC(C)C)NC(=O)OC(C)(C)C)cc1)c1ccc(NC(=O)[C@H](CC(C)C)NC(=O)OC(C)(C)C)cc1`, the IFI worked out at 0%.
The value for `Cc1cc(N2CCCC2)nc(Nc2ccc(NC(=O)Cc3ccccc3)cc2)n1` was 15.4%; that for `CN(C)Cc1cccc(-c2ccc3ccnc(N)c3c2)c1` was 4.42%; that for `CCN(CC)CCOc1ccc(C(O)(C#CC(O)(c2ccccc2)c2ccc(OCCN(CC)CC)cc2)c2ccccc2)cc1` (stereo not drawn) was 6.52%.
The value for `CC(C)C(=O)NC(c1ccc(N(C)C)cc1)c1cc(Cl)c2cccnc2c1O` (stereo not drawn) was 5.38%.
Turning to `CC(C)C(C(=O)Nc1ccc2c(c1)OCO2)c1ccc(Cl)cc1` (stereo not drawn), the IFI was found to be 9.18%.
For `CC(C)N1CCN(C(CN2CCN(CCCOc3ccccc3-c3ccccc3)CC2)c2ccc(F)cc2)CC1` (stereo not drawn) the value was 13.5%.
`CCOC(=O)c1c(CNc2ccncc2)n(C)c2cc(Br)c(OC(C)=O)cc12` gave an IFI of 0.74%.
As for `CC(C)COc1ccc(Cl)cc1Cc1ccc(-c2nc3ccc(Cl)cc3[nH]2)o1`, the IFI stood at 19.1%.
